The term AC50 denotes the concentration giving half of the maximal activity seen.

Records with an inconclusive call do not appear. Calls of active or inactive are those of the source. Rule for the calls: active = hit-call score of the fitted dose curve at least 0.9, where 1 is the maximum; inconclusive = response in the unintended direction; inactive = score below 0.9.

The values below come from PubChem BioAssay (EPA / NIEHS).

The target of this assay is Nucleoli Translocation, AR (gene 367) (UniProt P10275). Briefly: UPITT_HCI_U2OS_AR_TIF2_Nucleoli_Antagonist: University of Pittsburgh U2OS Androgen Receptor-Transcriptional Intermediary Factor 2 (AR-TIF2) Antagonism High Content Imaging Assay for Nucleoli Translocation (AID 2283997). The source says: UPITT_AR_TIF2_PPIB is a cell-based, high-content imaging assay that uses U2OS, a human osteosarcoma cell line, expressing a human androgen receptor fused to red fluorescent protein and the coactivator TIF2 fused to green fluorescent protein. UPITT_HCI_U2OS_AR_TIF2_Nucleoli_Antagonist is one of four assay components measured from the UPITT_AR_TIF2_PPIB assay. It is designed to make measurements of red fluorescence localized in the nucleolar region of the cell nucleus as detected with high-content fluorescent imaging.Data from the assay component UPITT_HCI_U2OS_AR_TIF2_Nucleoli_Antagonist was analyzed into 1 assay endpoint. This assay endpoint, UPITT_HCI_U2OS_AR_TIF2_Nucleoli_Antagonist, was analyzed in the positive analysis fitting direction relative to DHT as the baseline of activity. Using a type of binding reporter, measures of receptor for loss-of-signal activity can be used to understand the binding at the pathway-level as it relates to the gene AR.
Chain of Nucleoli Translocation, AR (gene 367) (P10275 whole entry, looked up, the tested form may be a part): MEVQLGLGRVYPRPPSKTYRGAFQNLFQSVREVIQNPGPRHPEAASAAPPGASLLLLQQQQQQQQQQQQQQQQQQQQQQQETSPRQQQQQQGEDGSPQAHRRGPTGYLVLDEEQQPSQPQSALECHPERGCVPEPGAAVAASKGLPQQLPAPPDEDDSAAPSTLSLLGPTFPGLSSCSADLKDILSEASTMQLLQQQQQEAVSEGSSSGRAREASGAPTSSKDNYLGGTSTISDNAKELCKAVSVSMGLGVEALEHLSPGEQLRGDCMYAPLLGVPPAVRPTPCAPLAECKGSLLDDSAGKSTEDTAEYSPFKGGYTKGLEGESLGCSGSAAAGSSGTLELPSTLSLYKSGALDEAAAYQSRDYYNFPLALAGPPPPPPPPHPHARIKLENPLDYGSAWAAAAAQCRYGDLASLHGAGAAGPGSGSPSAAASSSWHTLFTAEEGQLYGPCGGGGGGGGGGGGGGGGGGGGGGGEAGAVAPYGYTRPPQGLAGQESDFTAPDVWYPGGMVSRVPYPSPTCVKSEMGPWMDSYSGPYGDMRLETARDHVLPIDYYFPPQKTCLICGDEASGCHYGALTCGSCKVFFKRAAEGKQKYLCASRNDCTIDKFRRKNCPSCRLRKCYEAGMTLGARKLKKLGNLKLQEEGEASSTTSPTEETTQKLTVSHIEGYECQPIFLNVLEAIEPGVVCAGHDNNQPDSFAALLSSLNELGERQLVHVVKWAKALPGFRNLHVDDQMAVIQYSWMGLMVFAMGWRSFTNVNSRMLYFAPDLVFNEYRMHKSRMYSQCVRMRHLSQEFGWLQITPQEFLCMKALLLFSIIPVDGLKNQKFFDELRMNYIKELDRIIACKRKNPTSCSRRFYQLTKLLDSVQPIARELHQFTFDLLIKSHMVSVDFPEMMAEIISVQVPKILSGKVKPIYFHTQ
Daughter plates containing 2 uL of 10 mM compounds in DMSO were prepared and replicated from the 384-well Library of Pharmacologically Active Compounds (LOPAC) master plates using the Bravo outfitted with a 384-well transfer head. Aluminum adhesive plate seals were applied with an Abgene Seal-IT 100 (Rochester, NY) plate sealer, and the plates were stored at -20 C in a Matrical MatriMinistore (Spokane, WA) automated compound storage and retrieval system. For screening, LOPAC daughter plates were withdrawn from -20C storage, thawed to ambient temperature, centrifuged 1-2 min at 50 g, and the plate seals were removed before the transfer of 98 uL of serum-free tissue culture medium (SFM) into wells using the BioTek Microflo liquid handler (BioTek, Winooski, VT) to generate a 200 uM intermediate stock concentration of library compounds (2.0% DMSO). The diluted compounds were mixed by repeated aspiration and dispensation using a 384-well P30 dispensing head on the Evolution P3 (EP3) liquid handling platform (PerkinElmer, Waltham, MA) and then 5 uL of diluted compounds was transferred to the wells of assay plates. In the LOPAC screen, compounds were individually tested at a final concentration of 20 uM (0.2% DMSO). After the diluted compounds had been transferred from the daughter plates to the primary HCS assay plates, aluminum adhesive plate seals were applied and the diluted daughter plates were stored frozen at -20C. To confirm active compounds identified in the primary screen, we withdrew the LOPAC daughter plates containing the 200 uM intermediate concentration of library compounds (2.0% DMSO) from -20C storage, thawed them to ambient temperature, centrifuged them for 1-2 min at 50 g, and removed the plate seals. A work list was generated to direct the Multiprobe Janus liquid handling platform (PerkinElmer) to cherry pick 75 uL from the wells of the diluted daughter plates that were flagged active in the primary screen and to reformat these into a 384-well plate hit confirmation daughter plate. Five microliters of primary HCS active compounds was then transferred into triplicate wells of assay plates using a 384-well P30 dispensing head on the Evolution P3 (EP3) liquid handling platform (PerkinElmer). […] Daughter plates containing 2 uL of the serially diluted compounds in DMSO were prepared and replicated from the 384-well serial dilution master plates using the Bravo outfitted with a 384-well transfer head. Aluminum adhesive plate seals were applied and plates were stored at -20C. […] The ImageXpress Ultra (IXU) platform (Molecular Devices LLC, Sunnyvale, CA) and The ImageXpress Micro (IXM) platform were used for imaging.
Take `C[C@H]1[C@H](c2ccc(Cl)cc2)SC(=O)N1C(=O)NC1CCCCC1`: the AC50 is 27.4 µM (active).
Take `O=[N+]([O-])/N=C1\NCCN1Cc1ccc(Cl)nc1`: the compound was classed as inactive.
On the same count and under the same terms, the entry for `Cc1[nH]c(=O)n(C(C)(C)C)c(=O)c1Cl` is “inactive”; for `C#CCN1C(=O)COc2cc(F)c(N3C(=O)C4=C(CCCC4)C3=O)cc21` it is “inactive”.
As to `O=[N+]([O-])c1c(Cl)c(Cl)c(Cl)c(Cl)c1Cl`, the AC50 was 20.6 µM (active).
As for `Oc1ccc(Cl)cc1Cc1ccccc1`, the concentration at half-maximal activity (AC50) was 19.1 µM (active).
For `O=C(O)CCCOc1ccc(Cl)cc1Cl`, the call was inactive.
Turning to `CCOC1Oc2ccc(OS(C)(=O)=O)cc2C1(C)C` (stereo unspecified), the outcome was inactive.
Turning to `O=S1OCC2C(CO1)C1(Cl)C(Cl)=C(Cl)C2(Cl)C1(Cl)Cl` (stereo unspecified), the AC50 is 30.6 µM (active).
Same read-out and setting: under `CCC(C)(C)C(=O)OC1=C(c2ccc(Cl)cc2Cl)C(=O)OC12CCCCC2` stands 50 µM (active).
Consider `CCCN(CCC)c1c([N+](=O)[O-])cc(C(F)(F)F)cc1[N+](=O)[O-]`, for which the compound was classed as inactive.
